Source: PubChem (National Center for Advancing Translational Sciences (NCATS))
SW480 rereplic = induces DNA re-replication in SW480 colon adenocarcinoma cells; 340,000 tested, 1.8% active; SW480 DNA re-replication, Hoechst DNA content imaging, 48 h; AID 624297; Potency, µM (titrated, usually from 46.1 µM), for the others: at the highest dose re-replication activation, most hits filed as activators; further: potency means the concentration at half of the fitted maximal effect; % of control where 0% means no effect; nearly all actives have a fitted effect of over 55% in size
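Image-based read-out: total Hoechst fluorescence of nuclei (405 nm excitation, 500-530 nm emission), with hits raising the fraction of high-intensity nuclei. SW480 colon cells incubated 48 hr with compounds at 37 C.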
MCF10A rerep = DNA re-replication induction in MCF 10a cells. AID 624296. 350,000 tested, 2.9% active. MCF 10A DNA re-replication, Hoechst nuclear intensity, 48 h. Potency, µM (highest dose often 46.1 µM), without a hit: at the top dose activity, positive = re-replication, actives largely listed as activators; further: potency means the concentration at half of the fitted maximal effect; % of control where 0% means no effect; nearly all actives have a fitted effect of over 50% in size
IL-1B inflam inh = inflammasome signaling inhibition, IL-1 beta readout; THP-1 LPS/ATP IL-1B secretion, AlphaLISA, 16 h; hits give low values; activity change, % at 57.5 µM; 360,000 tested, 4.7% active; in the data active means activity change below about -50%; inconclusive means mostly about -30% to -49%; further: on the % scale 0 is the no-effect control and ±100 the full control effect
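Secreted IL-1B measured by AlphaLISA bead assay after 16 h compound exposure of THP-1 cells; compounds (final up to 57.5 uM) added 1 h before LPS (250 ng/mL) and ATP (1.25 mM) stimulation; lower signal means less secretion.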
KB-3-1 cytotox = KB-3-1 parental cell cytotoxicity. KB-3-1 viability, CellTiter-Glo ATP luminescence, 72 h. Potency, µM (doses to about 46.1 µM), actives largely listed as cytotoxic. 400,000 tested, 1.4% active. AID 1347075; further: potency means the concentration at half of the fitted maximal effect; on the % scale 0 is the no-effect control and ±100 the full control effect; nearly all actives have a fitted effect of over 60% in size
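Cells are dispensed, compounds pinned in, plates held at 37 °C for 72 h, then CellTiter-Glo is added and luminescence read after 10 minutes. Cell line: parental KB-3-1 in phenol-red-free DMEM, 10% FBS.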
KB-V1 MDR tox = kills drug-selected multidrug resistant KB-V1 cells. AID 1347076. 400,000 tested, 3.4% active. KB-V1 MDR cells viability, CellTiter-Glo, 72 h. Potency, µM (doses to about 46.1 µM), most hits filed as cytotoxic; further: potency means the concentration at half of the fitted maximal effect; on the % scale 0 is the no-effect control and ±100 the full control effect; nearly all actives have a fitted effect of over 60% in size
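Drug-selected KB-V1 cells, grown in DMEM lacking phenol red with 10% FBS, receive compound titrations; after three days at 37 degrees C, surviving cell ATP is quantified by CellTiter-Glo luminescence and responses normalized and curve-fitted.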
Starred values were filed as active, the others as inactive; ! = not confirmed by another sample; [ ] = dose if it differs, or a comment. A selection: hits, their analogues and other compounds. The true share with any hit is near 9.9%. Unless noted, the call rests on the fitted dose curve; in most records, active means well fitted curve in the direction sought with a large enough effect; inconclusive means small, poorly fitted or top-dose-only effect, or another doubt; inactive means no such curve, though single readings can be large; an effect the other way counts as inactive or inconclusive.

For CCCCS/C(N)=N/N=C/c1ccccc1O the results were SW480 rereplic inconclusive, MCF10A rerep inconclusive, IL-1B inflam inh -29, KB-3-1 cytotox inactive and KB-V1 MDR tox inactive.
COc1ccccc1-c1nnc(SCC(=O)Nc2ccc(Cl)cc2Cl)o1 was read as SW480 rereplic -2%, MCF10A rerep -3%, IL-1B inflam inh 10, KB-3-1 cytotox inactive and KB-V1 MDR tox inactive.
CC1=C(C(=O)Nc2ccc(Cl)cc2)C(c2cccs2)n2nc(SCc3cccc(C)c3)nc2N1 (stereo not given) was read as KB-3-1 cytotox inactive and KB-V1 MDR tox inactive.
For CCCCNc1c(-c2ccc(OC)c(SC(C)CC)c2)nc2cnccn12 (stereo not given) the results were SW480 rereplic inconclusive, MCF10A rerep inconclusive, IL-1B inflam inh -67*, KB-3-1 cytotox inconclusive and KB-V1 MDR tox inconclusive.
`COc1ccc(NC(=O)N2CCN(c3nc(-c4cccc(OC)c4)cs3)CC2)cc1` gave SW480 rereplic -5%, MCF10A rerep inconclusive, IL-1B inflam inh -93*, KB-3-1 cytotox inconclusive and KB-V1 MDR tox 12µM*.
For O=C(NCc1ccccn1)C1CCN(S(=O)(=O)N2CCC3(CC2)OCCO3)CC1 the results were SW480 rereplic 12µM*!, MCF10A rerep inconclusive, IL-1B inflam inh 1, KB-3-1 cytotox inactive and KB-V1 MDR tox inactive.
Screening O=S(=O)(Cc1cc(Sc2ccc(Cl)cc2)nc(-c2ccccc2)n1)c1ccccc1 returned SW480 rereplic -3%, MCF10A rerep -4%, IL-1B inflam inh 3, KB-3-1 cytotox inactive and KB-V1 MDR tox inactive.
For CC(C)c1ccc(NC(=O)Nc2nc(C(C)N)cs2)cc1 (stereo not given) the results were IL-1B inflam inh inconclusive, KB-3-1 cytotox inactive and KB-V1 MDR tox inactive.
`COc1ccc(/C=N/Nc2ncnc3sc4c(c23)CCCC4)cc1OC` gave SW480 rereplic inconclusive, MCF10A rerep inconclusive, IL-1B inflam inh 30, KB-3-1 cytotox 18µM* and KB-V1 MDR tox inconclusive.
For CCCCCCC(=O)N1C/C=C\C(c2ccc(OC)cc2)N(Cc2ccc(F)cc2)C(=O)[C@H]1Cc1ccccc1 (stereo not given in full) the results were SW480 rereplic -90%[9.22 µM], MCF10A rerep -17%, IL-1B inflam inh -4, KB-3-1 cytotox inactive and KB-V1 MDR tox inconclusive.
O=C(Nc1nc(-c2cccc3ccccc23)cs1)c1cnccn1 was read as SW480 rereplic inconclusive, MCF10A rerep 18µM*, IL-1B inflam inh 13, KB-3-1 cytotox inactive and KB-V1 MDR tox inconclusive.
`CCCC(=O)O[C@]1(C(=O)CCl)[C@H](C)C[C@@H]2[C@H]3CCC4=CC(=O)C=C[C@]4(C)[C@@]3(F)C(=O)C[C@@]21C` gave SW480 rereplic 7% and MCF10A rerep -4%.
`COc1ccccc1OC(C)C(=O)N1CCC(c2nc3ccccc3s2)CC1` (stereo not given) gave KB-3-1 cytotox 15µM* and KB-V1 MDR tox inconclusive.
CCOc1ccc(N(CC(=O)Nc2cc(Cl)ccc2C)S(C)(=O)=O)cc1 was read as SW480 rereplic 18µM*, MCF10A rerep inconclusive, IL-1B inflam inh 19, KB-3-1 cytotox inactive and KB-V1 MDR tox inactive.
Screening O=C(c1ccc2c(=O)n(-c3ccccc3)c(=O)[nH]c2c1)N1CCN(Cc2cccs2)CC1 returned KB-3-1 cytotox inactive and KB-V1 MDR tox inactive.
For CC(NC(=O)c1cc2sccc2n1C)c1ccc2c(c1)OCCO2 (stereo not given) the results were SW480 rereplic -4%, MCF10A rerep inconclusive, IL-1B inflam inh 4, KB-3-1 cytotox inconclusive and KB-V1 MDR tox 21µM*.
`O=C(O)c1ccc(N/N=C/c2cc3ccccc3nc2Cl)cc1` gave SW480 rereplic inconclusive, MCF10A rerep 8.2µM*, IL-1B inflam inh 18, KB-3-1 cytotox inactive and KB-V1 MDR tox inactive.
`O=C(Nc1ccccc1C(=O)NC1CCCC1)NC1CCCC1` gave SW480 rereplic -13%, MCF10A rerep 254%[0.0737 µM], IL-1B inflam inh -5, KB-3-1 cytotox inactive and KB-V1 MDR tox inactive.
